Compound activity deposited in PubChem BioAssay by National Center for Advancing Translational Sciences (NCATS).
KB-V1 MDR tox = KB-V1 MDR subline cytotoxicity; actives 3.4% (n = 400,000); Potency, µM (titrated, usually from 46.1 µM), hits mostly cytotoxic; KB-V1 MDR cells viability, CellTiter-Glo, 72 h; AID 1347076; note: % is set by controls: 0 for no effect and ±100 for the full control effect; nearly all actives have a fitted effect of over 60% in size
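Potencies derive from concentration-effect curves fitted to normalized luminescence (CellTiter-Glo) of KB-V1 cells treated for 72 h at 37 degrees C in phenol-red-free DMEM containing 10% FBS.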
KB-3-1 cytotox = kills parental KB-3-1 adenocarcinoma cells. KB-3-1 viability, CellTiter-Glo ATP luminescence, 72 h. Potency, µM (top dose mostly 46.1 µM), hits mostly cytotoxic. actives 1.4% (n = 400,000); note: % is set by controls: 0 for no effect and ±100 for the full control effect; nearly all actives have a fitted effect of over 60% in size
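Cells are dispensed, compounds pinned in, plates held at 37 °C for 72 h, then CellTiter-Glo is added and luminescence read after 10 minutes. Cell line: parental KB-3-1 in phenol-red-free DMEM, 10% FBS.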
ELG1 DNA repair = blocks ELG1-dependent DNA repair in HEK293T cells; AID 504467; Potency, µM (titrated, usually from 46.1 µM), inactives show at the highest dose activity change, negative = inhibition, usual class: inhibitors; actives 2.3% (n = 330,000); HEK293T ELG1-luciferase reporter, luminescence, 16 h; DNA damage induced by 5-fluorouridine; note: % is set by controls: 0 for no effect and ±100 for the full control effect; nearly all actives have a fitted effect of over 55% in size
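Luminescence from the luciferase reporter, measured 30 min after ONE-Glo reagent at room temperature, was the read-out. Beforehand, 2,000 cells per well were exposed for 16 hr at 37 °C to 5-fluorouridine together with compound or vehicle.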
SW480 rereplic = induces DNA re-replication in SW480 colon adenocarcinoma cells. SW480 DNA re-replication, Hoechst DNA content imaging, 48 h. Potency, µM (titrated, usually from 46.1 µM), for inactives: top-dose re-replication activation, most hits filed as activators. actives 1.8% (n = 340,000); note: % of control where 0% means no effect; nearly all actives have a fitted effect of over 55% in size
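Image-based DNA-content assay: after two days of treatment, nuclei were labelled with the DNA dye Hoechst and imaged, and hits were compounds raising the count of nuclei showing high fluorescence intensity.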
MCF10A rerep = DNA re-replication induction in MCF 10a cells; MCF 10A DNA re-replication, Hoechst nuclear intensity, 48 h; Potency, µM (series often up to 46.1 µM), for the others: top-dose activity, positive = re-replication, usual class: activators; actives 2.9% (n = 350,000); AID 624296; note: % of control where 0% means no effect; nearly all actives have a fitted effect of over 50% in size
* hit, by the source's call; i = inactive; ? = inconclusive; nt = no result shown. The list is not random: actives were taken first. Their share in the collection is about 8.1%. Calls come from the whole dose curve; as a rule, active = well fitted curve in the direction sought with a large enough effect; inconclusive = small, poorly fitted or top-dose-only effect, or another doubt; inactive = no such curve, though single readings can be large; an effect the other way counts as inactive or inconclusive. Potency is the fitted concentration of half-maximal effect.

SMILES	KB-V1 MDR tox	KB-3-1 cytotox	ELG1 DNA repair	SW480 rereplic	MCF10A rerep
COc1ccc(CCNC(=O)C2=COCCO2)cc1	i	i	?	-5%	20%
Cc1ccc(C)c(Nc2cc(C)nc(-c3ccccc3O)n2)c1	i	2.6µM*	?	?	?
COc1ccc(-c2noc(N3CCC(C(=O)N4CCN(c5ccccn5)CC4)CC3)n2)cc1	5.8µM*	i	?	-8%	20%
O=C(Nc1nccs1)c1ccc(COc2ccccc2Br)o1	15µM*	?	-10%	1%	-5%
CC(=O)C(C(C)=O)C(NC(=O)c1cccnc1)(C(F)(F)F)C(F)(F)F	i	i	10%	?	21µM*
CCOC(=O)C1=C(NC(=S)NC(=O)c2ccccc2)c2ccccc2CC1C(C)C (stereo not given)	?	?	-2%	?	?
CCN=c1scc(C)n1/N=C/c1ccc(O)c(O)c1O	i	i	4%	-2%	-3%
Cc1cccc(/C=N/NC(=O)c2cc(Br)ccc2O)n1	i	i	?	-2%	-9%
O=C(CNCc1ccco1)Nc1cc(S(=O)(=O)N2CCOCC2)ccc1N1CCOCC1	i	?	4%	-14%	-42%
Cn1c(=O)c2c(nc(NCCO)n2CCc2ccccc2)n(C)c1=O	i	21µM*	?	-16%	-4%
CC(=O)Nc1c(Br)cc2c(c1Br)C(=O)c1ccccc1-2	i	i	nt	1%	10%
COc1cc(NCc2ccccc2O)c2ncccc2c1	i	i	13%	9%	21µM*
O=C(O)c1ccc(COc2ccccc2[N+](=O)[O-])o1	i	i	?	-12%	-9%
Oc1ccc(CN2CCC(Cc3ccccc3)CC2)c2cccnc12	?	23µM*	13%	2.9µM*	?
CCn1c(SCC(=O)N/N=C/c2ccc(C)s2)nc2ccccc21	?	13µM*	?	?	13µM*
CCOc1ncccc1C(=O)NCc1ccccc1	nt	nt	12%	-14%	1%
COc1ccc(-c2c(C)sc(NC(=O)c3ccnn3C)c2C#N)cc1	?	10µM*	-11%	-330%	20%
CCOc1ccc(NC(=S)NC(=O)/C=C/c2ccc(OC)c(OC)c2)c([N+](=O)[O-])c1	?	i	?	-2%	16%
O=C(NC(=S)N1CCOCC1)c1cn(-c2ccccc2)nc1-c1ccc(F)cc1	21µM*	i	-22%	10%	9%
CC(C)(C)NC(=O)NC(=O)CN1CCN(C(c2ccccc2)c2ccccc2)CC1	21µM*	i	?	15%	11%
CC1CN(C(=O)COC(=O)c2ccc3ccccc3c2)CC(C)O1 (stereo not given)	i	i	nt	nt	nt
O=C(NCc1ccco1)C1CC(=O)N(c2ccc(O)cc2)C1 (stereo not given)	i	i	6%	?	?
COc1ccc(CCNC(=O)COc2ccc(N(C)S(=O)(=O)c3ccc(C)cc3)cc2)cc1OC	i	i	21µM*	-6%	10%
O=C(CC12CC3CC(CC(C3)C1)C2)N1CCCOC1	i	i	1%	-16%	-1%
COc1ccc(/C=N\NC(=O)c2ccc(Cn3cc(Br)c([N+](=O)[O-])n3)o2)c(OC)c1C	i	i	?	4%	4%
SMILES	KB-V1 MDR tox	KB-3-1 cytotox	ELG1 DNA repair	SW480 rereplic	MCF10A rerep
O=C1CC(N2CCN(C/C=C/c3ccccc3)CC2)C(=O)N1Cc1ccc(N2CCCC2=O)cc1 (stereo not given)	10µM*	?	?	-1%	8%
Fc1ccc(/C=C/c2nccc3ccccc23)cc1	i	18µM*	nt	nt	nt
COc1ccc(/C=C2/SC(=S)NC2=O)cc1OCc1ccccc1	i	i	?	24%	?
CCOC(=O)c1cnc2ccccc2c1Nc1ccc(N2CCOCC2)cc1	i	i	nt	nt	nt
CC(C)(C)c1cc(C(=O)Nc2cccc3ccccc23)ccn1	i	i	-11%	-1%	4%
O=C(CN1C(=O)NC2(CCCC2)C1=O)OCc1ccc(F)cc1	i	i	13%	1%	-10%
CC(=O)c1ccc(NC(=O)CSc2nc(=O)n3cccc(C)c3n2)cc1	i	i	?	5%	-5%
COc1ccc([C@H]2CC(=O)C=C(c3cccc(Br)c3)C2)cc1OC	i	?	18µM*	2%	6%
Cc1ccc(O)c(NC(=O)CSc2ccc(Cl)cc2)c1	i	i	?	?	?
Cc1ccc(NC(=O)/C=C\C(=O)NCC(=O)O)cc1	i	i	2%	4%	8%
S=C(c1ccc2c(c1)OCO2)N1CCN(c2cccc(Cl)c2)CC1	?	4.1µM*	nt	5.2µM*	1.5µM*
COc1ccc([C@H]2CC(=O)C=C(c3ccc4ncccc4c3)C2)cc1	i	?	?	?	142%
Cc1cc(C(=O)OCC(=O)Nc2ncc(C(F)(F)F)cc2Cl)c(C)o1	i	i	?	-3%	-2%
CC(=O)c1cn(CCOc2cc(C)ccc2C)c2ccccc12	2.1µM*	?	11%	4%	-4%
COCOCCn1cc(CN2CCS(=O)(=O)N(Cc3ccc(-c4ccc(Cl)c(Cl)c4)cc3)C(C)C2=O)nn1 (stereo not given)	?	15µM*	nt	nt	nt
Cc1cc(C)c2c(/C=C/c3ccc(N(C)C)cc3)ccnc2c1	?	i	nt	nt	nt
CC1Cc2nc(SCC(=O)N3CCN(c4ccccc4)CC3)n(C)c(=O)c2S1 (stereo not given)	i	i	-23%	-10%	?
COc1ccc(S(=O)(=O)NCc2ccccn2)cc1NC(=O)c1ccccc1	?	13µM*	-12%	9.2µM*	21µM*
CCOC(=O)c1cnc2c(ccc3ccccc32)c1Nc1ccc(C(C)=O)cc1	16µM*	?	nt	nt	nt
CN(C)c1ccc(NS(=O)(=O)c2cc(Cl)ccc2Cl)cc1	?	?	18%	?	?
O=C(CN1C(=O)c2cccc3cccc1c23)N1CCN(c2cccc(Cl)c2)CC1	i	i	-3%	3%	-3%
CC(=O)Nc1ccc(S(=O)(=O)NCCC(=O)Nc2ccc(C)c(Cl)c2)cc1	i	i	-8%	-74%	2%
Cc1cccc(N2CCN(C(=O)c3cc(S(=O)(=O)N4CCCC4)cn3C)CC2)c1C	i	i	-2%	15µM*	8.2µM*
